According to PubChem BioAssay AID588852 (The Scripps Research Institute Molecular Screening Center, 2011):
Hit rate of the full screen: of about 360,000 compounds, about 4,600 (1.3%) were called active.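 Rule for the calls: active = percent inhibition above its own plate's cutoff, namely the mean of that plate's compound wells plus 3 SD; inactive = the rest.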 Only a selection was taken, and actives are over-represented in it overall.

Target: Muscarinic acetylcholine receptor M1 (Homo sapiens) (UniProt P11229)
Assay: CHRM1 blockers of acetylcholine calcium response – CHO-K1 cells, Fluo-8 calcium fluorescence, 1536-well, primary screen (AID 588852);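 note: peak over basal fluorescence ratio during 140 s after agonist addition; 0% = ACh EC80 plus DMSO and 100% = DMSO alone without agonist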
Details: CHO-K1 hM1, Fluo-8 calcium fluorescence, ACh EC80 antagonist; at 3 µM; hits give high values

Muscarinic acetylcholine receptor M1 (Homo sapiens), sequence (P11229 whole entry, looked up): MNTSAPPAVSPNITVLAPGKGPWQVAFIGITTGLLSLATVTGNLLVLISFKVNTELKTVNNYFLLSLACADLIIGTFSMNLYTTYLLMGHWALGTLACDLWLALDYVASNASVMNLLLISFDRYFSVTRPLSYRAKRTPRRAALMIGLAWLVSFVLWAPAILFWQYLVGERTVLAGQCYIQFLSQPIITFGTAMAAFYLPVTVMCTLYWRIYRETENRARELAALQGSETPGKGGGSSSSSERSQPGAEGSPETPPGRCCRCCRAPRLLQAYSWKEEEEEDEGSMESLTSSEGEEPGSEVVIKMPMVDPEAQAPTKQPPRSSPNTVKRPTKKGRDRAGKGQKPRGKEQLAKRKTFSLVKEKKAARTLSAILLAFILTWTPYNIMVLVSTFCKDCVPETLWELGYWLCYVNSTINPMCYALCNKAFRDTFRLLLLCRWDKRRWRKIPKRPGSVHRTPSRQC

Structure (SMILES)	inhibition
COc1ccc(CN(CC(=O)NC2CCCC2)C(=O)CCC(=O)Nc2cc(C)on2)cc1	-0.71% (inactive)
Cc1ccc2cc(CCNC(=O)c3ccc4c(c3)OCO4)c(=O)[nH]c2c1	-6.75% (inactive)
CC1CCCCN1CCCNC(=O)Cn1ncc2c([nH]c3ccccc32)c1=O (stereo unspecified)	3.02% (inactive)
COc1ccc(C(=O)OCC(=O)NCCCc2ccccc2)cc1OC	-14.8% (inactive)
NC(c1ccccc1)c1csc(NC(=O)Nc2cccc(C(F)(F)F)c2)n1 (stereo unspecified)	6.11% (inactive)
COc1ccccc1C(=O)NCCC(=O)NCC(c1ccco1)N1CCCCC1 (stereo unspecified)	-5.11% (inactive)
CN(C)C(=O)c1cccc(-c2cnc3sc(NCc4ccc5c(c4)OCO5)nn23)c1	-4.01% (inactive)
C/C(O)=C\c1nc(=O)c2c(C)cc(C)nc2n1-c1ccccc1	-3.66% (inactive)
COc1cccc(NC(=O)C2c3cc(OC)c(OC)cc3C(=O)N(C)C2c2cccnc2)c1 (stereo unspecified)	-10.6% (inactive)
COc1ccccc1C(=O)Nc1ccnn1C1CCN(C(=O)C(C)(C)C)CC1	47.4% (active)
CC(/C=C/c1ccccc1)=N\NC(=O)C1CC1(C)c1ccccc1 (stereo unspecified)	-3.18% (inactive)
Cc1ccc(S(=O)(=O)NCCC(=O)NC2CCN(Cc3ccccc3)CC2)cc1	-6.1% (inactive)
O=C(COc1ccc(Cl)cc1)Nc1ccccc1CO	3.31% (inactive)
O=C(c1ccc(OC2CCN(C/C=C/c3ccc(F)cc3)CC2)cc1)N1CCCCC1	29.3% (inactive)
COc1ccccc1NC(=S)N1CCN(c2ccc(F)cc2)CC1	-20.2% (inactive)
CCc1cccc(NC(=O)COC(=O)C2CCN(c3ccc(C(F)(F)F)cn3)CC2)c1	2.01% (inactive)
Cc1ccc(N(C(=O)c2sc(C)nc2C)C(C(=O)NC(C)(C)C)c2ccncc2)cc1 (stereo unspecified)	-4.9% (inactive)
CCC(C)Sc1nc2c(cnn2-c2ccc(F)cc2)c(=O)[nH]1 (stereo unspecified)	-10.5% (inactive)
Cc1ccccc1CN1C(=O)c2ccccc2Sc2ccc(C(=O)NCCCN3CCOCC3)cc21	-18.2% (inactive)
COc1ccc(CNS(=O)(=O)c2ccc(NC(=O)N3CCCCC3)cc2)cc1	33.3% (active)
CC(C)c1ccc2oc(=O)cc(CN3CCN(Cc4ccccc4)CC3)c2c1	-7.34% (inactive)

Structure (SMILES)	inhibition
CCCCN1CC(N2CCN(Cc3cccc(C)c3)CC2)CS1(=O)=O (stereo unspecified)	8.04% (inactive)
COc1ccc(OC)c(Cc2cnc3nc(N)nc(N)c3c2C)c1	-0.49% (inactive)
Nc1ncnc2c1ncn2[C@@H]1O[C@H](C(=O)NS(=O)(=O)c2c(Cl)nc3sccn23)[C@@H](O)[C@H]1O	-32.1% (inactive)
CCN(CC)S(=O)(=O)c1ccc(N(C)Cc2ccc(C(F)(F)F)cc2)nc1	61.2% (active)
COc1ccc(Nc2cc(=O)n(-c3ccccc3)c3c2c(=O)n(C)c(=O)n3C)cc1	12.9% (inactive)
COCCNc1nc(NCc2ccc(NC(C)=O)cc2)c2sccc2n1	-8.59% (inactive)
Cc1cc(=O)oc2c3c(cc(OCC(=O)NCC(O)c4ccccc4)c12)OC(C)(C)CC3 (stereo unspecified)	-9.2% (inactive)
COc1ccccc1NC(=S)N1CCN(C(c2ccccc2)c2ccccc2)CC1	53.1% (active)
O=C(NNS(=O)(=O)c1ccc(Cl)cc1)C1CCN(Cc2ccccc2)CC1	57.4% (active)
CN(C)CCNC(=O)c1cccc(-c2cnc3c(NC=O)cc(-c4cccc(C(F)(F)F)c4)cn23)c1	2.76% (inactive)
CCc1nc2c(OCc3ccc(Cl)cc3Cl)cccn2c1N(C)C(=O)C(C)C	2.38% (inactive)
CN(CC#CCC(c1ccccc1)c1ccccc1)C(C)(C)C	94.5% (active)
CC(C)(C)N(CC#CCC(O)(c1ccccc1)C1CCCC1)CCO (stereo unspecified)	83.9% (active)
Cc1ccc(S(=O)(=O)NC(C)C(=O)NCc2ccc(Cl)cc2)cc1 (stereo unspecified)	5.87% (inactive)
COc1ccc(C2CC(c3cccs3)=NN2C(=O)COC(=O)c2cc3ccccc3cc2O)cc1OC (stereo unspecified)	-1.73% (inactive)
CCOC(=O)Nc1ccc2c(c1)N(C(=O)CCN1CCN(CCO)CC1)c1ccccc1CC2	16.4% (inactive)
O=C(CC[C@H]1O[C@@H](n2ccc(=O)[nH]c2=O)[C@H](O)[C@@H]1O)N[C@H](Cc1ccccc1)C(=O)NCc1ccco1	-4.88% (inactive)
CC(NC(=O)c1ccccc1SCC(=O)N1CCCC1)c1ccccc1 (stereo unspecified)	-16.6% (inactive)
CC(=O)Nc1cc(-c2ccccc2N(C)C)cn2c(-c3ccc(F)c(Cl)c3)cnc12	-16.4% (inactive)
CSc1ccc(CN2C(=O)NC3(CCCCCC3)C2=O)cc1	8.79% (inactive)
CC(C)OCCCNc1ncnc2c1[nH]c1ccc(F)cc12	49.6% (active)

Structure (SMILES)	inhibition
CC(C)Oc1cc(F)ccc1-c1cc(C(=O)Nc2cccc(Cl)c2)[nH]n1	24.4% (inactive)
Cn1cc(CN2CCCCC2c2ccccn2)c(-c2ccc3c(c2)OCCO3)n1 (stereo unspecified)	-3.05% (inactive)
Cc1cc(OCCN2CCCC2)cc(C(C)C)c1	82.3% (active)
O=C(CC1CCCCC1)Nc1c2c(nn1-c1ccc(F)cc1)CS(=O)(=O)C2	104% (active)
COCC(=O)N1CCCC(C(=O)c2ccc(C(F)(F)F)cc2)C1 (stereo unspecified)	-12.9% (inactive)
Cc1c2cnn(CC(=O)NCc3ccccn3)c(=O)c2c(C)n1Cc1ccc(Cl)cc1	-7.49% (inactive)
CN1CCN(c2ccc([N+](=O)[O-])c(Sc3nc4ccccc4[nH]3)c2)CC1	-0.69% (inactive)
COc1ccccc1CNS(=O)(=O)c1cc(C(=O)NCc2ccccn2)c(Cl)cc1Cl	5.67% (inactive)
Cc1cccc(CSc2nnc(C)c(=O)n2N)c1	-6.73% (inactive)
CC1CCCN(CCOCCOc2ccccc2-c2ccccc2)C1 (stereo unspecified)	5.61% (inactive)
O=C(c1ccc2c(c1)N(Cc1ccc(F)cc1)C(=O)c1ccccc1S2(=O)=O)N1CCN(c2ccccn2)CC1	-3.64% (inactive)
CN1OC[C@@H]2CN(C(=O)c3cccnc3)[C@H](c3ccc(N4CCCCC4)cc3)C[C@@H]21	-0.12% (inactive)
CC1(C)CC(N2CCN(C(c3ccccc3)c3ccccc3)CC2)=CC(=[N+]2CCCCC2)C1	72.8% (active)
CCOC1CS(=O)(=O)CC1OCC (stereo unspecified)	-4.01% (inactive)
COc1cccc(CNc2nc(NCc3cccs3)nc3ccsc23)c1	51.9% (active)
O=C(OCc1nnc(-c2ccccc2)o1)c1cc(=O)[nH]c2ccccc12	-2.41% (inactive)
COc1ccccc1C(=O)NC(CCSC)C(=O)N1CCN(C(C)=O)CC1 (stereo unspecified)	-18.2% (inactive)
CCCC1=Nc2cc(C(=O)NCCN3CCCC3)ccc2Sc2ccccc21	44% (active)
COc1ccc(N2CCN(C(=O)COc3ccc4c(C)cc(=O)oc4c3)CC2)cc1	-5.75% (inactive)
